Molecules are shown by their SMILES. ± gives the standard deviation of the averaged measurements.

Test [1] has as its system DLD1. The experiment in a line: cell viability (CellTiter-Glo) relative to plate median (fraction of plate median); higher = more viable cells. The note with it: 5 µM; treatment time 24 h; reporter: 7TFP. In outline:
(§1)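 After seeding in 384-well plates, colorectal cancer cell lines carrying stable lentiviral TCF/Wnt firefly luciferase reporters (7TFP or TCF4/Wnt) were left 24 h. Library compounds were then added at a final 5 µM for 24 h. A Tecan F500 reader measured firefly luciferase or CellTiterGlo luminescence on parallel plates, with each well normalised to the plate median by webcellHTS2 (additive, no log transformation), and two independent replicates averaged.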

Another test has as its system HCT116. Described as above. The settings on record: 5 µM; treatment time 24 h; reporter: TCF4/Wnt. In outline:
as §1

The subject of test [2] is SW480. Described as above. The settings on record: 5 µM; treatment time 24 h; reporter: 7TFP. In outline:
as §1

Test [3] has as its system DLD1. The experiment in a line: TCF/Wnt firefly luciferase reporter signal relative to plate median (fraction of plate median); higher = higher Wnt reporter signal. The note with it: 5 µM; treatment time 24 h; reporter: 7TFP. In outline: as §1
Background: A reporter such as luciferase makes a cellular process visible.

Test [4] concerns SW480. The test is described as above. The note with it: 5 µM; treatment time 24 h; reporter: 7TFP. In outline:
as §1

`COC(=O)C[C@H]1C2(C)CC34OC5(C)O[C@@]6([C@H](OC(C)=O)C(OC(C)=O)[C@]7(C)C(/C(=C(/O)C(C)C)C(=O)O[C@H]7c7ccoc7)[C@@]6(O5)[C@H](OC(C)=O)[C@@]3(O)C2OC(=O)C(C)C)[C@]14C` (stereo not given in full): the cell viability came out at 1.02 ± 0.021 in the test with DLD1 [1], 0.959 ± 0.1 in the test with HCT116 and 1.01 ± 0.021 in the test with SW480 [2]. The figures for the “TCF/Wnt firefly luciferase reporter signal” value in the test on DLD1 [3] and with SW480 [4] were 1.05 ± 0.14 and 1.08, respectively.

For `COCCOC(=O)C1=C(C)NC(C)=C(C(=O)OC(C)C)C1c1cccc([N+](=O)[O-])c1` (stereo not given), the values for the cell viability with DLD1 [1], with HCT116 and in the test with SW480 [2] were 0.9 ± 0.1, 0.916 ± 0.16 and 0.858 ± 0.11, respectively. The “TCF/Wnt firefly luciferase reporter signal” value with DLD1 [3] was 0.967 ± 0.089; in the test with SW480 [4], 1.12 ± 0.11.

Take `CN(C)CCc1c[nH]c2ccc(Cn3cncn3)cc12`: the cell viability in the test with DLD1 [1] stood at 0.968 ± 0.011; in the test with HCT116, 1.09 ± 0.064; with SW480 [2], 1.03 ± 0.042. The “TCF/Wnt firefly luciferase reporter signal” value in the test on DLD1 [3] came to 1.09 ± 0.2; in the test on SW480 [4], 1.07 ± 0.099.

Take `CC(=O)[C@H]1CC[C@H]2[C@@H]3CC=C4C[C@@H](OC(=O)CCC(=O)O)CC[C@]4(C)[C@H]3CC[C@]12C`: the cell viability in the test with DLD1 [1] was found to be 1.02 ± 0.021; in the test on HCT116, 1.01 ± 0.018; in the test with SW480 [2], 0.975 ± 0.033. Moreover, the “TCF/Wnt firefly luciferase reporter signal” value came to 0.97 ± 0.03 in the test on DLD1 [3] and 1.1 ± 0.028 in the test with SW480 [4].

For the compound `N=C(N)N`, the cell viability was 0.982 ± 0.025 in the test with DLD1 [1], 0.95 ± 0.16 in the test on HCT116 and 1.02 ± 0.014 in the test with SW480 [2]. Further, the “TCF/Wnt firefly luciferase reporter signal” value in the test with DLD1 [3] was found to be 0.924 ± 0.076; in the test on SW480 [4] it was 1.025 ± 0.0071.

As to `CN1[C@@H](CC(=O)c2ccccc2)CCC[C@H]1C[C@H](O)c1ccccc1`, the cell viability in the test with DLD1 [1] amounted to 1.1 ± 0.13; in the test with HCT116 it was 0.987 ± 0.061; in the test on SW480 [2] it was 1.05 ± 0.021. Also, the “TCF/Wnt firefly luciferase reporter signal” value with DLD1 [3] was found to be 0.998 ± 0.032; in the test on SW480 [4] it was 1.04 ± 0.098.

For `CN1CCC[C@@H]1CCO[C@](C)(c1ccccc1)c1ccc(Cl)cc1`, the cell viability in the test with DLD1 [1] was determined as 0.982 ± 0.096; in the test on HCT116, 0.917 ± 0.018; with SW480 [2] it was 1.05 ± 0.042. For the same compound, the results for the “TCF/Wnt firefly luciferase reporter signal” value in the test on DLD1 [3] and in the test with SW480 [4] were 0.913 ± 0.19 and 0.87 ± 0.041, respectively.

Turning to `CC(=O)O[C@@H]1C2=C(C)C=C(O2)[C@H]2O[C@]2(C)C[C@H]2C=C(C(=O)O2)[C@H](OC(C)=O)CC1[C@@]1(C)CO1` (stereo not given in full) [bipinnatin H], the cell viability in the test on DLD1 [1] was determined as 1.1 ± 0.13; in the test with HCT116 it was 1.08 ± 0.17; with SW480 [2], 0.984 ± 0.023. In addition, the “TCF/Wnt firefly luciferase reporter signal” value was determined as 0.897 ± 0.16 in the test on DLD1 [3] and 0.7915 ± 0.0021 in the test with SW480 [4].

For the compound `COc1ccc2c(c1)O[C@H]1c3ccc(OC)cc3OC[C@@H]21`, the cell viability in the test with DLD1 [1] came out at 0.969 ± 0.044; with HCT116, 0.906 ± 0.12; in the test with SW480 [2], 0.979 ± 0.044. In addition, the figures for the “TCF/Wnt firefly luciferase reporter signal” value with DLD1 [3] and with SW480 [4] were 0.792 ± 0.025 and 0.969 ± 0.086, respectively.

In the case of `COc1cc2c(cc1OC)C1(O)C(=O)c3ccc(O)c(C(=O)O)c3OC1CO2` (stereo not given), the cell viability in the test on DLD1 [1] is 1.05 ± 0.035; with HCT116, 1.04 ± 0.059; in the test with SW480 [2], 1.08 ± 0.014. In addition, the “TCF/Wnt firefly luciferase reporter signal” value in the test with DLD1 [3] was determined as 0.9145 ± 0.005; in the test with SW480 [4], 0.984 ± 0.14.

Turning to `C/C=C/C/C=C/CCC(=O)[C@H]1O[C@H]1C(N)=O` [Cerulenin], the cell viability was 0.927 ± 0.092 with DLD1 [1], 0.951 ± 0.069 in the test on HCT116 and 0.946 ± 0.018 in the test on SW480 [2]. Besides, the “TCF/Wnt firefly luciferase reporter signal” value is 1.01 ± 0.11 with DLD1 [3] and 0.993 ± 0.025 in the test with SW480 [4].

On to `COC(=O)CC1C(C)(C)C(OC(C)=O)[C@@H]2[C@@H](OC(C)=O)[C@]34O[C@@]2(O)[C@]1(C)C3CC[C@]1(C)C4=CC(=O)O[C@H]1c1ccoc1` (stereo not given in full), for which the values for the cell viability with DLD1 [1], in the test with HCT116 and with SW480 [2] were 1.02 ± 0.11, 1.02 ± 0.098 and 1.04, respectively. Further, the figures for the “TCF/Wnt firefly luciferase reporter signal” value with DLD1 [3] and in the test with SW480 [4] were 1.01 ± 0.061 and 0.992 ± 0.026, respectively.

Take `COC(=O)[C@@]1(C)CCC[C@]2(C)c3ccc(O)c(C(C)C)c3CCC12` (stereo not given in full): the figures for the cell viability with DLD1 [1], in the test with HCT116 and in the test with SW480 [2] were 1.03 ± 0.028, 0.982 ± 0.096 and 1.03 ± 0.028, respectively. The “TCF/Wnt firefly luciferase reporter signal” value is 0.892 ± 0.046 with DLD1 [3] and 0.88 ± 0.049 with SW480 [4].

Values taken from the supplement of paper PMC6522484.
